Data from the supplement of paper PMC12669032.

Columns and labels:
Assay in all cases: growth AUC relative to DMSO control (median of replicates) (fraction); higher = more growth (less inhibition), active = hit call of the paper
Details in all cases: 20 µM; 24 h;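 active = AUC reduced over 20% with Padj below 0.05 in at least 2 of 3 replicates; inactive = otherwise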
Akkermansia muciniphila = tested on: Akkermansia muciniphila
Summary of the method: (§1)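 Hourly OD600 readings over 24 h tracked anaerobic gut bacterial monocultures grown at 37 °C in mGAM from OD600 0.05 with 20 µM compound (1% DMSO). After the minimum OD was set to 0, area under the growth curve was normalised to the plate median of solvent-only wells, or to row and column medians on the industrial chemical plate. Values are medians of three biological replicates grown on separate days.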

Bacteroides caccae = tested on: Bacteroides caccae
Summary of the method: as §1

Bacteroides clarus = tested on: Bacteroides clarus
Summary of the method: as §1

Bacteroides dorei = tested on: Bacteroides dorei
Summary of the method: as §1

Bacteroides stercoris = tested on: Bacteroides stercoris
Summary of the method: as §1

[1] = tested on: Bacteroides thetaiotaomicron
Summary of the method: as §1

Bacteroides uniformis = tested on: Bacteroides uniformis
Summary of the method: as §1

[2] = tested on: Bifidobacterium longum subsp. longum
Summary of the method: as §1

Clostridium difficile = tested on: Clostridium difficile
Summary of the method: as §1

Collinsella aerofaciens = tested on: Collinsella aerofaciens
Summary of the method: as §1

Coprococcus comes = tested on: Coprococcus comes
Summary of the method: as §1

Escherichia coli ED1a = tested on: Escherichia coli ED1a
Summary of the method: as §1

Escherichia coli IAI1 = tested on: Escherichia coli IAI1
Summary of the method: as §1

Eubacterium rectale = tested on: Eubacterium rectale
Summary of the method: as §1

[3] = tested on: Fusobacterium nucleatum subsp. animalis
Summary of the method: as §1

Lactobacillus gasseri = tested on: Lactobacillus gasseri
Summary of the method: as §1

Lactobacillus paracasei = tested on: Lactobacillus paracasei
Summary of the method: as §1

Odoribacter splanchnicus = tested on: Odoribacter splanchnicus
Summary of the method: as §1

[4] = tested on: Parabacteroides distasonis
Summary of the method: as §1

Parabacteroides merdae = tested on: Parabacteroides merdae
Summary of the method: as §1

Measured: growth AUC

O=C(O)COc1ccc(Cl)cc1CO
inactive: Akkermansia muciniphila 1.15 | Bacteroides caccae 0.99 | Bacteroides clarus 0.995 | Bacteroides dorei 0.721 | Bacteroides stercoris 0.938 | [1] 0.971 | Bacteroides uniformis 0.98 | [2] 1 | Clostridium difficile 1.03 | Collinsella aerofaciens 0.96 | Coprococcus comes 0.999 | Escherichia coli ED1a 0.964 | Escherichia coli IAI1 1.01 | Eubacterium rectale 1.05 | [3] 0.931 | Lactobacillus gasseri 0.852 | Lactobacillus paracasei 0.993 | Odoribacter splanchnicus 0.96 | [4] 0.91 | Parabacteroides merdae 0.978

CCCN(CCOc1c(Cl)cc(Cl)cc1Cl)C(N)=O
inactive: Akkermansia muciniphila 0.911 | Bacteroides caccae 0.899 | Bacteroides clarus 0.959 | Bacteroides dorei 0.935 | Bacteroides stercoris 0.98 | [1] 0.961 | Bacteroides uniformis 0.894 | [2] 0.971 | Clostridium difficile 0.987 | Collinsella aerofaciens 0.993 | Coprococcus comes 1 | Escherichia coli ED1a 1.01 | Escherichia coli IAI1 0.985 | Eubacterium rectale 1 | [3] 0.935 | Lactobacillus gasseri 0.946 | Lactobacillus paracasei 0.851 | Odoribacter splanchnicus 0.978 | [4] 0.949 | Parabacteroides merdae 0.977

COC(=O)CCCOc1ccc(Cl)cc1Cl
inactive: Akkermansia muciniphila 1.01 | Bacteroides caccae 0.964 | Bacteroides clarus 1.02 | Bacteroides dorei 0.922 | Bacteroides stercoris 0.997 | [1] 1.01 | Bacteroides uniformis 0.945 | [2] 1.04 | Clostridium difficile 0.973 | Collinsella aerofaciens 0.987 | Coprococcus comes 0.968 | Escherichia coli ED1a 0.983 | Escherichia coli IAI1 0.958 | Eubacterium rectale 1.1 | [3] 0.966 | Lactobacillus gasseri 0.916 | Lactobacillus paracasei 0.916 | Odoribacter splanchnicus 0.925 | [4] 0.791 | Parabacteroides merdae 0.97

COCC(=O)N(c1c(C)cccc1C(=O)O)C(C)C(=O)O (stereo not given)
inactive: Akkermansia muciniphila 0.834 | Bacteroides caccae 1.02 | Bacteroides clarus 0.979 | Bacteroides dorei 1.01 | Bacteroides stercoris 0.917 | [1] 0.967 | Bacteroides uniformis 0.974 | [2] 0.907 | Clostridium difficile 1.04 | Collinsella aerofaciens 1 | Coprococcus comes 1.01 | Escherichia coli ED1a 0.986 | Escherichia coli IAI1 0.978 | Eubacterium rectale 0.949 | [3] 0.879 | Lactobacillus gasseri 1.07 | Lactobacillus paracasei 0.734 | Odoribacter splanchnicus 1.1 | [4] 1.01 | Parabacteroides merdae 0.989

C#CCOC(=O)[C@@H](C)Oc1ccc(Oc2ncc(Cl)cc2F)cc1
inactive: Akkermansia muciniphila 0.914 | Bacteroides caccae 0.998 | Bacteroides clarus 0.985 | Bacteroides dorei 1.02 | Bacteroides stercoris 1.05 | [1] 0.975 | Bacteroides uniformis 0.942 | [2] 1.04 | Clostridium difficile 0.99 | Collinsella aerofaciens 0.964 | Coprococcus comes 0.978 | Escherichia coli ED1a 1.01 | Escherichia coli IAI1 0.987 | Eubacterium rectale 0.982 | [3] 0.903 | Lactobacillus gasseri 0.962 | Lactobacillus paracasei 0.997 | Odoribacter splanchnicus 0.982 | [4] 1 | Parabacteroides merdae 0.979

CC(Oc1ccc(Cl)cc1Cl)C(=O)NC(C)(C#N)C(C)C (stereo not given)
active: [4] 0.65
inactive: Akkermansia muciniphila 1.27 | Bacteroides caccae 0.944 | Bacteroides clarus 1 | Bacteroides dorei 0.999 | Bacteroides stercoris 0.99 | [1] 0.964 | Bacteroides uniformis 0.92 | [2] 1.02 | Clostridium difficile 0.935 | Collinsella aerofaciens 0.977 | Coprococcus comes 1.02 | Escherichia coli ED1a 0.989 | Escherichia coli IAI1 1.01 | Eubacterium rectale 1.13 | [3] 0.972 | Lactobacillus gasseri 0.803 | Lactobacillus paracasei 0.997 | Odoribacter splanchnicus 0.838 | Parabacteroides merdae 0.981

[O-][n+]1nc(-n2ccnc2)nc2ccc(Cl)cc21
inactive: Akkermansia muciniphila 0.972 | Bacteroides caccae 1.07 | Bacteroides clarus 1 | Bacteroides dorei 1.05 | Bacteroides stercoris 0.911 | [1] 0.99 | Bacteroides uniformis 1.04 | [2] 0.974 | Clostridium difficile 0.957 | Collinsella aerofaciens 0.964 | Coprococcus comes 1.04 | Escherichia coli ED1a 0.95 | Escherichia coli IAI1 0.956 | Eubacterium rectale 1.12 | [3] 1.06 | Lactobacillus gasseri 0.831 | Lactobacillus paracasei 1.01 | Odoribacter splanchnicus 1.03 | [4] 0.897 | Parabacteroides merdae 1.02

CC(C)c1ccccc1
inactive: Akkermansia muciniphila 0.937 | Bacteroides caccae 1.02 | Bacteroides clarus 1.01 | Bacteroides dorei 1.02 | Bacteroides stercoris 1.02 | [1] 0.999 | Bacteroides uniformis 0.999 | [2] 0.947 | Clostridium difficile 1.02 | Collinsella aerofaciens 1.02 | Coprococcus comes 0.983 | Escherichia coli ED1a 0.987 | Escherichia coli IAI1 0.999 | Eubacterium rectale 0.968 | [3] 0.92 | Lactobacillus gasseri 1.17 | Lactobacillus paracasei 0.996 | Odoribacter splanchnicus 0.999 | [4] 1.04 | Parabacteroides merdae 1.02

CP(=O)(O)CCC(=O)O
inactive: Akkermansia muciniphila 0.928 | Bacteroides caccae 0.975 | Bacteroides clarus 0.956 | Bacteroides dorei 1.01 | Bacteroides stercoris 1.01 | [1] 1.03 | Bacteroides uniformis 0.967 | [2] 1.03 | Clostridium difficile 1.04 | Collinsella aerofaciens 1 | Coprococcus comes 0.993 | Escherichia coli ED1a 0.973 | Escherichia coli IAI1 0.999 | Eubacterium rectale 0.804 | [3] 0.999 | Lactobacillus gasseri 1.14 | Lactobacillus paracasei 0.999 | Odoribacter splanchnicus 1.04 | [4] 0.974 | Parabacteroides merdae 0.993

Cc1ccc(C(C)NC(=O)[C@@H](NC(=O)OC(C)C)C(C)C)cc1 (stereo not given in full)
inactive: Akkermansia muciniphila 1.06 | Bacteroides caccae 0.975 | Bacteroides clarus 1.03 | Bacteroides dorei 1.01 | Bacteroides stercoris 1.11 | [1] 0.984 | Bacteroides uniformis 0.973 | [2] 0.97 | Clostridium difficile 0.951 | Collinsella aerofaciens 0.986 | Coprococcus comes 1.01 | Escherichia coli ED1a 1.01 | Escherichia coli IAI1 0.992 | Eubacterium rectale 1.08 | [3] 1.08 | Lactobacillus gasseri 0.895 | Lactobacillus paracasei 1.02 | Odoribacter splanchnicus 0.953 | [4] 0.917 | Parabacteroides merdae 1.01

CCc1cccc(C)c1N(C(=O)C(=O)O)C(C)COC (stereo not given)
inactive: Akkermansia muciniphila 0.949 | Bacteroides caccae 1.03 | Bacteroides clarus 0.97 | Bacteroides dorei 1.02 | Bacteroides stercoris 1.1 | [1] 1.03 | Bacteroides uniformis 1.03 | [2] 1.03 | Clostridium difficile 1.03 | Collinsella aerofaciens 1.04 | Coprococcus comes 1.02 | Escherichia coli ED1a 0.992 | Escherichia coli IAI1 0.987 | Eubacterium rectale 0.979 | [3] 1.01 | Lactobacillus gasseri 0.977 | Lactobacillus paracasei 0.852 | Odoribacter splanchnicus 1.04 | [4] 1.02 | Parabacteroides merdae 1.01

CCOC(=O)[C@@H](C)Oc1ccc(Oc2cnc3cc(Cl)ccc3n2)cc1
inactive: Akkermansia muciniphila 0.987 | Bacteroides caccae 0.9 | Bacteroides clarus 0.965 | Bacteroides dorei 0.967 | Bacteroides stercoris 0.996 | [1] 0.998 | Bacteroides uniformis 0.947 | [2] 1.01 | Clostridium difficile 1.01 | Collinsella aerofaciens 1.01 | Coprococcus comes 0.983 | Escherichia coli ED1a 0.997 | Escherichia coli IAI1 1.01 | Eubacterium rectale 1.01 | [3] 0.992 | Lactobacillus gasseri 1.03 | Lactobacillus paracasei 0.917 | Odoribacter splanchnicus 0.984 | [4] 1.02 | Parabacteroides merdae 0.99

FC(F)(F)/N=C1\SC(=Nc2ccccc2)N(c2ccccc2)\C1=N\C(F)(F)F
inactive: Akkermansia muciniphila 0.949 | Bacteroides caccae 0.933 | Bacteroides clarus 0.96 | Bacteroides dorei 0.947 | Bacteroides stercoris 0.925 | [1] 1.01 | Bacteroides uniformis 0.924 | [2] 1.03 | Clostridium difficile 0.984 | Collinsella aerofaciens 0.907 | Coprococcus comes 0.983 | Escherichia coli ED1a 0.962 | Escherichia coli IAI1 0.96 | Eubacterium rectale 1.3 | [3] 0.653 | Lactobacillus gasseri 0.903 | Lactobacillus paracasei 1.09 | Odoribacter splanchnicus 1.13 | [4] 0.949 | Parabacteroides merdae 0.908

COC(=O)c1c(Cl)nn(C)c1S(=O)(=O)NC(=O)Nc1nc(OC)cc(OC)n1
inactive: Akkermansia muciniphila 0.984 | Bacteroides caccae 1.04 | Bacteroides clarus 1.07 | Bacteroides dorei 1.02 | Bacteroides stercoris 1 | [1] 0.991 | Bacteroides uniformis 1 | [2] 1.06 | Clostridium difficile 1 | Collinsella aerofaciens 1.02 | Coprococcus comes 1 | Escherichia coli ED1a 1.01 | Escherichia coli IAI1 1.01 | Eubacterium rectale 1 | [3] 1.09 | Lactobacillus gasseri 0.882 | Lactobacillus paracasei 1.03 | Odoribacter splanchnicus 0.999 | [4] 1.01 | Parabacteroides merdae 0.99

COC(=O)Nc1ccc(Cl)c(Cl)c1
inactive: Akkermansia muciniphila 0.817 | Bacteroides caccae 0.99 | Bacteroides clarus 0.96 | Bacteroides dorei 0.969 | Bacteroides stercoris 0.95 | [1] 0.966 | Bacteroides uniformis 0.966 | [2] 0.84 | Clostridium difficile 0.978 | Collinsella aerofaciens 1.02 | Coprococcus comes 0.987 | Escherichia coli ED1a 0.999 | Escherichia coli IAI1 0.939 | Eubacterium rectale 0.973 | [3] 0.926 | Lactobacillus gasseri 1.15 | Lactobacillus paracasei 1.08 | Odoribacter splanchnicus 0.974 | [4] 0.986 | Parabacteroides merdae 0.956

CC(C)C1C2CCC1c1c(NC(=O)c3cn(C)nc3C(F)F)cccc12 (stereo not given)
active: [4] 0.533
inactive: Akkermansia muciniphila 0.967 | Bacteroides caccae 0.88 | Bacteroides clarus 0.85 | Bacteroides dorei 0.965 | Bacteroides stercoris 0.902 | [1] 0.906 | Bacteroides uniformis 0.912 | [2] 0.912 | Clostridium difficile 0.962 | Collinsella aerofaciens 0.969 | Coprococcus comes 0.966 | Escherichia coli ED1a 1 | Escherichia coli IAI1 0.957 | Eubacterium rectale 0.971 | [3] 0.906 | Lactobacillus gasseri 0.702 | Lactobacillus paracasei 0.965 | Odoribacter splanchnicus 0.758 | Parabacteroides merdae 0.862
